Only some compounds are listed: those with a hit (about 3.4% of all), similar ones and a draw of the others.
esBAF inh: SWI/SNF esBAF complex inhibition. AID 602393. 350,000 compounds, 2% hits. mouse ES cells, Bmi1-luciferase knock-in reporter, 24 h; 100% = twice the neutral-well signal. reporter increase, % at 12.5 µM; in the data active = activation above about 40%;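 note: 0% = median of the plate's neutral control wells and 100% = double that signal; a rise in the Bmi1 reporter signal indicates esBAF inhibition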
HSF1 activator: increases HSF-1 driven luciferase reporter signal; activation, % at 9 µM; NIH3T3-HGL HSF-1 luciferase reporter, MG132, 8 h; 100% = twice DMSO control signal; AID 504408; 300,000 compounds, 1.7% hits;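 active = mean replicate activation of at least 50% with a set share of replicates each reaching 50%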;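 note: 0% = median of the neutral control wells and 100% = twice that signal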
Vif inh: inhibitors of HIV Vif; HEK293T cells, Vif self-association by quenched fluorescence, imaging, 24 h; inhibition, % at 7.49 µM; 340,000 compounds, 0.35% hits; in the data active = inhibition above about 50%, passing the limit was not always enough
HSF1 inh: HSF1 inhibition; NIH3T3-HGL HSE-luciferase, MG132-induced, luminescence 8 h; stronger effect = lower value; activity change, negative = inhibition, % at 7.5 µM (by protocol); 300,000 compounds, 0.77% hits;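 active = more than half of replicate wells show activity change below -50%, luminescence cut by over half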;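 note: luciferase reports HSF-1 transcriptional activity via heat shock element; 0% = median of DMSO wells and -100% = zero luminescence signal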
* = called active by the depositor; ? = inconclusive; / = no result shown.

SMILES | esBAF inh | HSF1 activator | Vif inh | HSF1 inh
Fc1ccc(N2CCN(c3cnc4ccccc4n3)CC2)cc1 | 11.2 | 34.5 | 11.8 | 34.2
Cc1cccc(NC(=S)Nc2ccccn2)c1 | / | 58.5* | -8.0 | 30.0
COc1ccc(NC(=O)Nc2ccc3c(c2)C(=O)N([C@@H](C)CO)C[C@H](C)[C@@H](CN(C)Cc2ccc4c(c2)OCO4)OCCCC[C@@H](C)O3)cc1 | -2.9 | / | / | /
Cc1ccc(OCc2cc(C(=O)N(C)Cc3cnn(C)c3)no2)cc1C | 45.7* | / | 4.9 | /
Cc1cc(C(=O)OCC(=O)Nc2c(F)cccc2F)c(C)n1-c1ccccc1 | 48.4* | 27.5 | -12.4 | 2.3
Cc1ccc(OCCC(=O)OCC(=O)Nc2ccc(N3CCOCC3)cc2)cc1 | 1.8 | -70.1 | -1.2 | -61.1*
CCOc1ccc(N2CC(C(=O)N3CCc4ccccc43)CC2=O)cc1 (stereo unspecified) | 2.5 | 51.8* | -4.6 | 6.9
Cc1cccc(NC2(C(F)(F)F)N=C(c3ccccc3)NC2=O)n1 (stereo unspecified) | 0.7 | -64.4 | 8.8 | -57.0*
CSc1nc(-c2ccccc2)cn1-c1ccc(NC(C)=O)cc1 | / | 11.5 | 1.2 | -2.1
C[C@H](CO)N1C[C@H](C)[C@H](CN(C)C)Oc2c(NS(=O)(=O)c3cccs3)cccc2C1=O | -1.6 | / | / | /
O=C(C[C@@H]1CC[C@@H]2[C@H](COC[C@H](O)CN2S(=O)(=O)c2cccc(F)c2)O1)Nc1ccccc1 | 5.2 | / | / | /
COCC(=O)N(C)C[C@H]1Oc2cc(C#Cc3cccnc3)ccc2S(=O)(=O)N([C@@H](C)CO)C[C@H]1C | 2.3 | / | / | /
C(=N\Nc1nc2ccccc2[nH]1)/c1cccc2cccnc12 | / | -7.8 | -1.7 | -15.0
Oc1ccc(/C=N/Nc2nc(-c3cccnc3)nc3ccccc23)c(O)c1 | 58.1* | 19.0 | / | 3.5
Cc1ccccc1Nc1c(C)c(C)nc2ncnn12 | 6.4 | 8.5 | 142.7* | -1.7
O=c1c2c3c(sc2ncn1/N=C/c1ccc([N+](=O)[O-])o1)CCCC3 | -13.4 | 265.7* | 16.4 | 176.7
Brc1c(CSc2nc3ccccc3o2)nc2ncccn12 | 22.3 | 38.3 | 11.3 | 21.5
CCOc1cc(/C=C\c2[nH]c(=O)[nH]c(=O)c2[N+](=O)[O-])ccc1OC(C)CC (stereo unspecified) | / | 63.9* | / | 41.0
C[C@H]1CN([C@@H](C)CO)C(=O)c2cc(NC(=O)Nc3ccc(C(F)(F)F)cc3)ccc2O[C@@H]1CN(C)C | 2.3 | / | / | /
COc1cccc(N2CCN(Cc3nnnn3C3CCCCC3)CC2)c1 | / | -67.5 | -3.1 | -60.3*
CCCNC(=O)C[C@H]1CC[C@H]2[C@@H](COC[C@@H](O)CN2C(=O)Nc2ccc3c(c2)OCO3)O1 | 40.7* | / | / | /
O=C(N/N=C/C(Br)=C\c1ccccc1)c1n[nH]c2c1CCC2 | 2.3 | 210.9* | 32.6 | 210.2
CC(C)CNC(=O)c1cccc(NC(=O)CSc2ccc(Cl)cc2)c1 | / | 14.2 | 4.2 | 8.1
COc1ccc(S(=O)(=O)Nc2ccc3c(c2)C(=O)N([C@@H](C)CO)C[C@@H](C)[C@@H](CN(C)Cc2ccc4c(c2)OCO4)O3)cc1 | -2.4 | / | / | /
C[C@H]1CCCCO[C@H](CN(C)C(=O)Nc2cccc3ccccc23)[C@@H](C)CN([C@@H](C)CO)C(=O)c2cc(NC(=O)Nc3ccccc3)ccc2O1 | 6.1 | / | / | /
SMILES | esBAF inh | HSF1 activator | Vif inh | HSF1 inh
Cc1cccc(-c2ocnc2C(=O)N2CCN(C(=O)c3cccs3)CC2)c1 | -1.1 | -88.7 | -8.3 | -86.7*
CO[C@@H]1CN(C)C(=O)c2cc(NC(=O)C3CC3)ccc2OC[C@@H](C)N(C(=O)c2ccccc2)C[C@H]1C | -1.7 | / | / | /
Oc1ccc(Cl)cc1C=Nc1ccc(Br)cc1 | / | 20.2 | 1.4 | 14.8
CCOC(=O)c1sc(NC(=O)c2ccc(Br)o2)cc1C | 90.6* | 48.7 | -14.5 | 23.7
CCNC(=S)N(Cc1ccco1)Cc1cc2cc(OCC)ccc2[nH]c1=O | / | 70.7* | -7.4 | 41.0
Cc1cc(C(=O)CSc2nnc3ccccn23)c(C)n1-c1ccccc1 | / | -85.4 | / | -81.2*
Cc1ccc(SCc2ccc(C(=O)N3CCCC3)cc2)cc1 | / | 58.0* | -3.5 | 37.2
Cc1nc(-c2ccc(Cl)cc2)sc1C1(C)CC(c2ccc(OC(F)(F)F)cc2)=NO1 (stereo unspecified) | 20.0 | 15.0 | -4.3 | -1.0
N#C[C@@H]1[C@@H](c2ccc(C#Cc3cccc(F)c3)cc2)[C@@H](CO)N1C(=O)C1CCCC1 | 49.7* | / | / | /
Cc1ccnc(N/N=C/c2ccccc2)n1 | -0.8 | 13.4 | 26.4 | 2.7
O=C(NCC[C@H]1CC[C@H](NC(=O)C2CCCCC2)[C@H](CO)O1)c1ccc(F)cc1 | -2.8 | / | / | /
CCNC(=O)C[C@@H]1CC[C@H]2[C@@H](COc3ccc(NC(=O)C4CCCCC4)cc3C(=O)N2C)O1 | 1.9 | / | / | /
COc1ccccc1C(=O)Nc1nnc(-c2ccccc2)s1 | 46.9* | ? | 3.4 | 32.4
Cc1cc(NC(=O)CC2CCCC2)ccc1Br | 65.3* | 39.5 | -1.9 | 35.2
COc1ccc(-c2csc(Nc3ncccn3)n2)cc1C | ? | 17.6 | -0.9 | 14.2
COc1cc(/C=C2\SC(=O)N(CCNC(=O)c3sc4cc(F)ccc4c3Cl)C2=O)cc(OC)c1OC | -3.8 | -9.4 | 62.6* | 2.9
O=C(Cc1ccccc1)Nc1ccc(N2CCCC2)cc1 | 4.6 | -4.3 | -7.5 | -5.4
Cc1ccccc1/C=C1\OC(=O)c2ccccc21 | 18.1 | 46.5 | 9.3 | 23.9
O=C1OC(c2ccccc2)=C/C1=C/N1CCCCC1 | 83.9* | / | 2.0 | /
Oc1cnc2ccccc2c1CN1CCOCC1 | -8.2 | 5.1 | / | 1.4
Cc1cc(=O)[nH]c2c1c(=O)[nH]n2C1CC(C)N(C)CC1C (stereo unspecified) | -9.7 | -67.4 | / | -57.1*
Cc1cccc(-n2ncc3c(Nc4ccc(F)cc4)ncnc32)c1 | 71.1* | 51.3* | -12.0 | 31.3
O=C(COC(=O)c1ccccc1)c1ccc(Br)cc1 | 61.0* | 57.8* | -2.7 | 52.1
CCCNC(=O)CSCc1nc(-c2ccc(SC)cc2)oc1C | / | 1.5 | -2.6 | 3.8
O=C(OCC(=O)N1CCCc2ccccc21)c1ccccc1[N+](=O)[O-] | 110.6* | 38.0 | -11.6 | 30.3
SMILES | esBAF inh | HSF1 activator | Vif inh | HSF1 inh
CC(=O)c1cccc(Nc2nc(-c3cccnc3)cs2)c1 | 54.2* | 31.4 | 6.9 | 19.6
O=C(COC(=O)c1n[nH]c2ccccc12)NC(=O)NC1CCCCC1 | 3.6 | 52.3* | -7.2 | 24.2
CCCN(C)C[C@H]1Oc2cc(C#CC3CCCCC3)ccc2S(=O)(=O)N([C@H](C)CO)C[C@@H]1C | 1.7 | / | / | /
O=C([C@H]1[C@H](CO)[C@H]2Cn3c(cccc3=O)[C@@H]1N2C(=O)c1ccccc1)N1CCCCC1 | 6.0 | / | / | /
COC(=S)Nc1cccc(C(F)(F)F)c1 | / | -2.9 | 3.3 | -3.5
Cc1cccc(NC(=O)N2CCN(Cc3ccc(Cl)cc3)CC2)c1 | 2.0 | 29.3 | -5.3 | 2.3
O=C(CCc1ccccc1)Nc1ccc(N2CCCCC2)cc1 | 49.8* | 13.4 | -3.1 | 2.7
CC(O)CC(=O)O (stereo unspecified) | -1.1 | / | -4.6 | /
CN(C(=O)c1ccc2nc(N)sc2c1)c1ccccc1 | 6.8 | 2.5 | -1.7 | -5.4
Cn1ncc(Br)c1C(=O)N1CCOCC1 | -17.6 | 54.9* | 9.3 | 11.9
